For 54 compounds, INHIBITION results are on record in ChEMBL document CHEMBL4513216, “Probing the Open Global Health Chemical Diversity Library for Multistage-Active Starting Points for Next-Generation Antimalarials” (ACS Infect Dis, 2020).

About 8,600 (12%) of roughly 69,000 compounds showed an effect of 50% or more. The sample as a whole holds a higher share of strong results than the screen did.

The assay relates to Plasmodium berghei. The assay can be described thus: Screen against P. berghei liver stage (PbLuc), transformed with Luciferase, at 10uM. The assay is classed as functional, HepG2. The conditions noted are these: tested at 10 uM.
For the compound `CCOCCn1nc(C)cc1C(=O)N1CC[C@@](O)(COC)C(C)(C)C1`, the INHIBITION is on record as 16.2%.

Take `CC(=O)N[C@@H]1CN(C(=O)CC2CC2)C[C@H]1O`: the INHIBITION is listed as 49.9%.

`COC1C[C@@H]2CN(C(=O)c3cc4ccc(F)cc4[nH]3)C[C@@H]2C1` (some centres undefined): the INHIBITION is listed as -36.1%.

Take `Cc1cnc(C(=O)NCc2ccnc(N(C)C)c2)cn1`: the INHIBITION is listed as 11.6%.

As for `CC(C)S(=O)(=O)CCN1CCc2c(ncn2C2CC2)C1`, the INHIBITION came to 67.1%.

As to `COc1ccc(CN2C[C@@H]3OCCN(CCN(C)C)[C@@H]3C2)cc1`, the INHIBITION turned out to be 26.4%.

With `CC(C)N1CCc2onc(Cn3cccc3)c2C1`, the INHIBITION is recorded as 4.02%.

With `O=C(CC1CCCC1)N1C[C@@H]2CN(Cc3ccoc3)CCO[C@@H]2C1`, the INHIBITION was 34.6%.

As to `COCCNC(=O)Nc1cccc2c1CCN(S(C)(=O)=O)C2`, the INHIBITION was determined as 65.4%.

For `CC(C)CN1CC2(CCN(C(=O)C3CNC(=O)N3)CC2)CC1=O` (centres undefined), the INHIBITION worked out at 53%.

For `Cc1c(C(=O)O)sc2nc(Cc3ccccc3)nc(N)c12`, the INHIBITION is reported as -2.27%.

`CC(C)c1noc(CN(Cc2cccnc2)C2CN3CCC2CC3)n1` (centres undefined): the INHIBITION worked out at 77.5%.

On to `O=C(NCc1nnc2n1CCC2)N1CCc2sccc2C1`, for which the INHIBITION worked out at -8.11%.

`COc1ccc(Cn2cc(C(=O)N(C)CCN(C)C)nn2)cc1`: the INHIBITION is recorded as 28.5%.

For the compound `CN(C)[C@@H]1CCN(C(=O)CC2CC2)[C@H]1Cc1cnn(C)c1`, the INHIBITION amounted to 4.27%.

Consider `COCCN1C(=O)C[C@H]2[C@H]1CCN2Cc1cccc(C#N)c1`, for which the INHIBITION came out at 33.5%.

For the compound `CS(=O)(=O)N1CCC(CNc2c(Cl)cccc2C#N)CC1`, the INHIBITION came to 19.7%.

`CCCc1nc(CN2CCN(C(C)c3nc(C4CC4)no3)CC2)no1` (centres undefined): the INHIBITION came to -27.8%.

As to `Cc1csc(Nc2cc(C3CN(c4ccncn4)C3)nc(C)n2)n1`, the INHIBITION is given as 68.4%.

Regarding `O=C1CN(CC2CC2)Cc2nc(NCc3ccccc3)sc21`, the INHIBITION is reported as 29.3%.

As to `Cn1cnc(S(=O)(=O)N2CCCC2c2ccnc3nccn23)c1` (centres undefined), the INHIBITION is 23.84%.

`CN(C)CCN(C)S(=O)(=O)CC1CCOCC1`: the INHIBITION amounted to 30.2%.

For the compound `CNS(=O)(=O)c1ccc(CN(C)Cc2nc3ccc(F)cc3[nH]2)cc1`, the INHIBITION worked out at 29%.

For the compound `O=C(Cn1cccn1)NCC1CCN(Cc2cc3ccccc3[nH]2)C1` (centres undefined), the INHIBITION is listed as 9.79%.

For the compound `CN(C)C(=O)CN1C[C@H]2CCN(c3ncccn3)CC[C@H]2S1(=O)=O`, the INHIBITION is given as -85.3%.

Take `CN(CCO)CC1COCCN1C(=O)C1(c2cccs2)CCCC1` (centres undefined): the INHIBITION is 14.9%.

On to `CC(C)NC(=O)c1csc(NC2CC2)n1`, for which the INHIBITION was determined as 13.9%.

For `CC(C)(C)OC(=O)N(CCNS(=O)(=O)N1CCOCC1)C1CC1`, the INHIBITION was determined as -28%.

On to `CC(=O)N1CCN(Cc2ccc(C)o2)CC2(CC(=O)N(C)C2)C1` (centres undefined), for which the INHIBITION was 3.81%.

For `O=C(c1ccccc1-c1ccccc1)N1CCOC2(CNCCOC2)C1` (centres undefined), the INHIBITION was -16.5%.

As to `CN(Cc1ccc(F)cc1)Cc1cc2c(cc1Br)OCCO2`, the INHIBITION is listed as 44.8%.

As to `Cc1nonc1CN(C)Cc1cnn(-c2ccc(F)cc2)c1`, the INHIBITION worked out at -23.4%.

For the compound `Cc1nc(CNc2cccc(Cl)c2Cl)cs1`, the INHIBITION is 50%.

Regarding `O=C(Nc1ncnc2c1CCC2)c1cccc(F)c1`, the INHIBITION stood at -44.2%.

Consider `COc1ccc(CNCC2CCN(c3ccccc3OC)C2)cc1O` (centres undefined), for which the INHIBITION is recorded as -29.1%.

In the case of `O=c1[nH]c2cn(-c3ccc(Br)cc3)c(=O)n2[nH]1`, the INHIBITION was 31.6%.

As to `CCn1nc(C)cc1C(=O)OCC1CC(=O)N(Cc2ccccc2)C1` (centres undefined), the INHIBITION worked out at 10.1%.

Regarding `CCNc1ncc(C(=O)Nc2nnc(N3CCCCC3)[nH]2)s1`, the INHIBITION is 51.1%.

Turning to `CC(C)c1nnc(CN2CCCc3ccc(S(N)(=O)=O)cc32)o1`, the INHIBITION worked out at -7.93%.

Take `Cc1nc(CN2CC[C@@H]3[C@@H](CCC(=O)N3CCc3c[nH]cn3)C2)co1`: the INHIBITION is given as 44.8%.

As for `CN(C)CCCNC(=O)c1ccccc1NC(=O)c1cc(Cl)ccc1Cl`, the INHIBITION was 27.6%.

As to `O=C([C@@H]1COC[C@H]2CN(C3CCCC3)C[C@H]21)N1CCCCO1`, the INHIBITION is 40.5%.

In the case of `CCS(=O)(=O)N1CCCC(Cc2cnccn2)C1` (centres undefined), the INHIBITION is on record as 56%.

Regarding `CC(=O)N1CCC(NC(=O)c2cc(Cl)ccc2O)CC1`, the INHIBITION turned out to be 61%.

Take `COc1cccc2ccc(CN3CCN(c4ccncc4)CC3)nc12`: the INHIBITION is listed as 25.3%.

Take `O=C(Cc1ccsc1)N1C[C@@H]2COC[C@]2(COCc2cccnc2)C1`: the INHIBITION is 30.3%.

With `N#Cc1ccc(Nc2nc3c(s2)C(=O)CN(CC2CC2)C3)cc1`, the INHIBITION is recorded as -15.2%.

Take `CC(c1ccco1)N(C(=O)CNc1ccc(C#N)cc1)C1CC1` (centres undefined): the INHIBITION turned out to be 21.5%.

Regarding `CC(C)C(C)N(Cc1ccccn1)Cc1ccco1` (centres undefined), the INHIBITION came out at 16.3%.

With `Cc1noc(C)c1CN1CCc2ncc(CN3CCCC3)n2CC1`, the INHIBITION is reported as 40.8%.

In the case of `CCc1nc(C)c(C(=O)NCCNC(=O)c2cccs2)s1`, the INHIBITION is reported as 58%.

Take `Cc1nc(C2CCCN2Cc2ccc(S(=O)(=O)N(C)C)o2)no1` (centres undefined): the INHIBITION came out at 22.3%.

`CCOc1cc(F)ccc1NC(=O)N(C)Cc1cnn(C)c1`: the INHIBITION is 4.71%.

With `CC(=O)NCC(=O)N1Cc2nccn2CC(CN(C)C(C)C)C1` (centres undefined), the INHIBITION is on record as 5.44%.
